From PubChem BioAssay come the findings set out here.

The structures appear in SMILES notation. Where “and” joins values, the source holds several entries; their conditions need not be identical. Equal values may be shown once. Some structures have more than one record in an assay (separate samples or runs), and their calls can disagree. Calls of active or inactive are those of the source.

A short description of assay [1]: small molecules captured by biotinylated probe aFSTL3 – biochemical, small-molecule microarray, fluorescence 635/667, stem cell growth factor project, primary screen (AID 1064).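 Note: measures binding of the biotinylated anti-FSTL3 antibody to printed compounds.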 The following applies: higher = more signal.
A short description of assay [2]: binders from COS7 lysate, DM2A8 probe, primary screen, torsin A project, cell lysate, small-molecule microarray, fluorescence 635/667 (AID 1065). The following applies: higher = more signal, COS7 lysate expressing mutant human TOR1A.
Assay [3] in a line: small molecules captured by biotinylated probe aFGF2 – biochemical, small-molecule microarray, fluorescence 635/667, stem cell growth factor project, primary screen (AID 1067).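 Note: measures binding of biotinylated aFGF2 protein to printed compounds on slides; z-score merges feature fluorescence and signal-to-noise across triplicate slides.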 The following applies: higher = more signal.
Assay [4] in a line: small molecules captured by biotinylated probe aFGF10 – biochemical, small-molecule microarray, fluorescence 635/667, stem cell growth factor project, primary screen (AID 1071).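 Note: score merges 667 nm spot intensity and signal to noise from triplicate slides.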 The following applies: higher = more signal.
For assay [5], the target named is Neurogenic locus notch homolog protein 2 (Homo sapiens) (UniProt Q04721). In words: small molecules binding Notch2 protein – biochemical, small-molecule microarray, 635 nm fluorescence, stem cell growth factors, primary screen (AID 1073). The following applies: higher = more signal.
Assay [6] addresses Pro-neuregulin-1, membrane-bound isoform (Homo sapiens) (UniProt Q02297). In words: small molecules binding neuregulin-1 protein – biochemical, small-molecule microarray, fluorescence 635/667, psychiatric disease protein project, primary screen (AID 1075).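 Note: score combines 667 nm spot fluorescence with signal to noise.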 The following applies: NRG1 binding, 635 nm fluorescence, higher = more signal.
Assay [7] deals with Neuregulin-1 EGF-like domain. The assay can be described thus: small molecules binding NRG1 EGF domain – biochemical, small-molecule microarray, 635 nm fluorescence, primary screen (AID 1081).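 Note: binding of the protein to compounds printed on small-molecule microarray slides.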 The following applies: higher = more signal.
Assay [8] in a line: FRG1 expression reporter modulators in myotubes – cell-based, C2C12 myotubes, firefly/Renilla luciferase, luminescence, FRG1 inhibition for FSHD, primary screen (AID 1084). The following applies: FRG1 promoter luciferase, higher = more signal, called active from +8 up or from −8 down.
A short description of assay [9]: small molecules captured by biotinylated probe aFST – biochemical, small-molecule microarray, fluorescence 635/667, stem cell growth factor project, primary screen (AID 1086).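 Note: score merges 667 nm fluorescence with signal-to-noise of each printed compound spot.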 The following applies: higher = more signal.
Assay [10] in a line: binders of probe aHhip on microarray, primary screen, stem cell growth factor project, biochemical, small-molecule microarray, fluorescence 635/667 (AID 1087).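 Note: score merges spot fluorescence at 667nm with spot signal to noise ratio.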 The following applies: higher = more signal.
The test system of assay [11] is PRMT1 (protein arginine N-methyltransferase 1). In words: small molecules binding arginine methyltransferase PRMT1 – biochemical, small-molecule microarray, 635 nm fluorescence, primary screen (AID 1088).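 Note: binding of Prmt1 protein to compounds spotted on small-molecule microarray slides.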 The following applies: higher = more signal.
Assay [12] can be described thus: growth effects on S. cerevisiae YJM789 – YJM789 clinical isolate, OD600, 24 h, basal, primary screen (AID 1089).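 Note: growth of clinical yeast isolate S. cerevisiae YJM 789 seeded 1000 cells per well; test concentration not given here.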 The following applies: higher = more signal, called active from +8 up or from −8 down.
A short description of assay [13]: S. pombe growth modifiers, basal conditions – strain 972, OD600, 24 h, no modulator, primary screen (AID 1090).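 Note: basal condition with compound alone and no growth modifier present; test concentration not given here.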 The following applies: S. pombe 972 growth, higher = more signal, called active from +8 up or from −8 down.
Assay [14] in a line: budding yeast growth modifiers under rapamycin – strain BY4716, OD600, 96 h, primary screen (AID 1091). Note: test concentration not given here. The following applies: S. cerevisiae BY4716 + rapamycin, higher = more signal, called active from +8 up or from −8 down.
The target in assay [15] is Torsin-1A-interacting protein 2 (Homo sapiens) (UniProt Q8NFQ8). The assay can be described thus: small molecules binding lysate-expressed LULL1 – cell lysate, human LULL1 lysate, 635/667 nm fluorescence, primary screen (AID 1092).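 Note: probe is lysate of COS7 cells overexpressing human LULL1; score merges per-feature 667 nm fluorescence with signal-to-noise.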 The following applies: small-molecule microarray, hLULL1 lysate binding, 635 nm fluorescence; higher = more signal.
Assay [16] in a line: optical density change of DRC41 E. coli – strain DRC41, OD650, 24 h, E. coli filamentation project, primary screen (AID 1093).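 Note: MC1000 strain lacking acrAB efflux and sulA so SOS filamentation is blocked; test concentration not given here.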 The following applies: E. coli DRC41 growth, higher = more signal, called active from +8 up or from −8 down.
Assay [17] is described as follows: probe aLefty2 binding to arrayed compounds – biochemical, biotinylated probe, 635/667 nm fluorescence, primary screen (AID 1094).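 Note: score merges spot fluorescence near 667 nm with spot signal-to-noise ratio.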 The following applies: small-molecule microarray, higher = more signal.
The test system of assay [18] is Noggin (protein binding on small-molecule microarray). In words: small molecules binding Noggin protein – biochemical, 635/667 nm fluorescence, primary screen (AID 1095).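 Note: score merges 667 nm feature fluorescence with signal to noise over triplicate slides.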 The following applies: 635 nm fluorescence, higher = more signal.
In assay [19] the target is Neurogenic locus notch homolog protein 3 (Homo sapiens) (UniProt Q9UM47). In words: small molecules binding NOTCH3 protein – biochemical, 635/667 nm fluorescence, primary screen (AID 1096). The following applies: small-molecule microarray, 635 nm fluorescence, higher = more signal.
The nature of assay [20]: probe aEGFR binding to arrayed compounds – biochemical, biotinylated probe, 635/667 nm fluorescence, primary screen (AID 1097).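 Note: probe is a biotinylated anti-EGFR antibody binding compounds printed on slides; score combines fluorescence near 667 nm and signal to noise of each spot.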 The following applies: small-molecule microarray, higher = more signal.

Chain of Neurogenic locus notch homolog protein 3 (Homo sapiens) (Q9UM47 whole entry, looked up): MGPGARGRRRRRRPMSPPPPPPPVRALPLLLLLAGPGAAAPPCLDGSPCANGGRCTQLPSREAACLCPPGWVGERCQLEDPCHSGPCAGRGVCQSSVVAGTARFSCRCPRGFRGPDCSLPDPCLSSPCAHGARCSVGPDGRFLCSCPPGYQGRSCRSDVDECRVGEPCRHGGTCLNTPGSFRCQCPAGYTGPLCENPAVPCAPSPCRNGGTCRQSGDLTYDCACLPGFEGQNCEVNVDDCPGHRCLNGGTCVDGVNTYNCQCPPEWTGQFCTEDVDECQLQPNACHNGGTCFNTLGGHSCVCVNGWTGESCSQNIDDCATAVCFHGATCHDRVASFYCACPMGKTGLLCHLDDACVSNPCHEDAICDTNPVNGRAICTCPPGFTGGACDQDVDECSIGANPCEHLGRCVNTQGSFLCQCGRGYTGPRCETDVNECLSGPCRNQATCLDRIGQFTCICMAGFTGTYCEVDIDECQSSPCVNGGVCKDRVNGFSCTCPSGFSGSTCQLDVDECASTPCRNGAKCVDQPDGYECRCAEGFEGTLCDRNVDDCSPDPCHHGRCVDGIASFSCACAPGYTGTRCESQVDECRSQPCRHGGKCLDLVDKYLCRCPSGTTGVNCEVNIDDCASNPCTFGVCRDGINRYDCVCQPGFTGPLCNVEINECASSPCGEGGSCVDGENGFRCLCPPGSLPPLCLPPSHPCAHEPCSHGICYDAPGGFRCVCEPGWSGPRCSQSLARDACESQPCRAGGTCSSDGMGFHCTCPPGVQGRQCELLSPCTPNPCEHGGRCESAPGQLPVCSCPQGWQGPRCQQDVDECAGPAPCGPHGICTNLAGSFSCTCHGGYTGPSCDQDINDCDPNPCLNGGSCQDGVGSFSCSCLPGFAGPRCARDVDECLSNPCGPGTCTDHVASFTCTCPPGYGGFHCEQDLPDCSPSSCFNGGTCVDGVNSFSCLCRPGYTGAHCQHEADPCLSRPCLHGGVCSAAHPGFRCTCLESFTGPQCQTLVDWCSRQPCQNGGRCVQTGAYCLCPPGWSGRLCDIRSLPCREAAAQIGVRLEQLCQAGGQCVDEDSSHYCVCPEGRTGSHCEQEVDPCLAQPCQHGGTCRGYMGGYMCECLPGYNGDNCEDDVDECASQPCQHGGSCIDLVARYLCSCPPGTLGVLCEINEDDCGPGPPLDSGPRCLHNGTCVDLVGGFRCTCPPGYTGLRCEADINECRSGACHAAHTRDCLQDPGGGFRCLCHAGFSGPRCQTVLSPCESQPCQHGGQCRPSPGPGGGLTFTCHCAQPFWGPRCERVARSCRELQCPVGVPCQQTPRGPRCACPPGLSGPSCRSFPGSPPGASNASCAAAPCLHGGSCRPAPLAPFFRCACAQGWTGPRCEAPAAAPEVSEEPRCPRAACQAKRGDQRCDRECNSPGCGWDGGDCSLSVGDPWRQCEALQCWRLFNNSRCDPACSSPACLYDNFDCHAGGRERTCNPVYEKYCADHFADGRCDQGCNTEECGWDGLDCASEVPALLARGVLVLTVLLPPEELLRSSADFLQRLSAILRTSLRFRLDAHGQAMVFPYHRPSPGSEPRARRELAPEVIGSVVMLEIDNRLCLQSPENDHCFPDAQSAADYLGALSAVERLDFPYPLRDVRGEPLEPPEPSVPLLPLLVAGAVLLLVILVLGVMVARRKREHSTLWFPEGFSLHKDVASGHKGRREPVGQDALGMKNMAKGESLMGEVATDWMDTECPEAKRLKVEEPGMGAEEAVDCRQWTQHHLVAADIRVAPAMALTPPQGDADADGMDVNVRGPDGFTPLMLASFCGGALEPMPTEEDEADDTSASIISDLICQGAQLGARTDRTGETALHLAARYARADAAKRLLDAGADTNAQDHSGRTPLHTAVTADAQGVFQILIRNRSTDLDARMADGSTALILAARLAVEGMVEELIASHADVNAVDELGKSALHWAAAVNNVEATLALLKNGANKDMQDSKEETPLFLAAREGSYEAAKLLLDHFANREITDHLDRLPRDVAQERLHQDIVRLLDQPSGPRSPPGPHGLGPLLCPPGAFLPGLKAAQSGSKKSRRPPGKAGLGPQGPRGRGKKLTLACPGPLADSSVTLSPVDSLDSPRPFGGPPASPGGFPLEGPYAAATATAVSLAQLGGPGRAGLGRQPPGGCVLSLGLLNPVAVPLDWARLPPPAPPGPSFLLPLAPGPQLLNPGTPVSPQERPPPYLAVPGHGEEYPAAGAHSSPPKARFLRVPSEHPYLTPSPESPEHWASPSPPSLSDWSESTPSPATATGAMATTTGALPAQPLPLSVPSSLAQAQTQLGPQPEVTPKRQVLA
Chain of Neurogenic locus notch homolog protein 2 (Homo sapiens) (Q04721 whole entry, looked up, canonical isoform): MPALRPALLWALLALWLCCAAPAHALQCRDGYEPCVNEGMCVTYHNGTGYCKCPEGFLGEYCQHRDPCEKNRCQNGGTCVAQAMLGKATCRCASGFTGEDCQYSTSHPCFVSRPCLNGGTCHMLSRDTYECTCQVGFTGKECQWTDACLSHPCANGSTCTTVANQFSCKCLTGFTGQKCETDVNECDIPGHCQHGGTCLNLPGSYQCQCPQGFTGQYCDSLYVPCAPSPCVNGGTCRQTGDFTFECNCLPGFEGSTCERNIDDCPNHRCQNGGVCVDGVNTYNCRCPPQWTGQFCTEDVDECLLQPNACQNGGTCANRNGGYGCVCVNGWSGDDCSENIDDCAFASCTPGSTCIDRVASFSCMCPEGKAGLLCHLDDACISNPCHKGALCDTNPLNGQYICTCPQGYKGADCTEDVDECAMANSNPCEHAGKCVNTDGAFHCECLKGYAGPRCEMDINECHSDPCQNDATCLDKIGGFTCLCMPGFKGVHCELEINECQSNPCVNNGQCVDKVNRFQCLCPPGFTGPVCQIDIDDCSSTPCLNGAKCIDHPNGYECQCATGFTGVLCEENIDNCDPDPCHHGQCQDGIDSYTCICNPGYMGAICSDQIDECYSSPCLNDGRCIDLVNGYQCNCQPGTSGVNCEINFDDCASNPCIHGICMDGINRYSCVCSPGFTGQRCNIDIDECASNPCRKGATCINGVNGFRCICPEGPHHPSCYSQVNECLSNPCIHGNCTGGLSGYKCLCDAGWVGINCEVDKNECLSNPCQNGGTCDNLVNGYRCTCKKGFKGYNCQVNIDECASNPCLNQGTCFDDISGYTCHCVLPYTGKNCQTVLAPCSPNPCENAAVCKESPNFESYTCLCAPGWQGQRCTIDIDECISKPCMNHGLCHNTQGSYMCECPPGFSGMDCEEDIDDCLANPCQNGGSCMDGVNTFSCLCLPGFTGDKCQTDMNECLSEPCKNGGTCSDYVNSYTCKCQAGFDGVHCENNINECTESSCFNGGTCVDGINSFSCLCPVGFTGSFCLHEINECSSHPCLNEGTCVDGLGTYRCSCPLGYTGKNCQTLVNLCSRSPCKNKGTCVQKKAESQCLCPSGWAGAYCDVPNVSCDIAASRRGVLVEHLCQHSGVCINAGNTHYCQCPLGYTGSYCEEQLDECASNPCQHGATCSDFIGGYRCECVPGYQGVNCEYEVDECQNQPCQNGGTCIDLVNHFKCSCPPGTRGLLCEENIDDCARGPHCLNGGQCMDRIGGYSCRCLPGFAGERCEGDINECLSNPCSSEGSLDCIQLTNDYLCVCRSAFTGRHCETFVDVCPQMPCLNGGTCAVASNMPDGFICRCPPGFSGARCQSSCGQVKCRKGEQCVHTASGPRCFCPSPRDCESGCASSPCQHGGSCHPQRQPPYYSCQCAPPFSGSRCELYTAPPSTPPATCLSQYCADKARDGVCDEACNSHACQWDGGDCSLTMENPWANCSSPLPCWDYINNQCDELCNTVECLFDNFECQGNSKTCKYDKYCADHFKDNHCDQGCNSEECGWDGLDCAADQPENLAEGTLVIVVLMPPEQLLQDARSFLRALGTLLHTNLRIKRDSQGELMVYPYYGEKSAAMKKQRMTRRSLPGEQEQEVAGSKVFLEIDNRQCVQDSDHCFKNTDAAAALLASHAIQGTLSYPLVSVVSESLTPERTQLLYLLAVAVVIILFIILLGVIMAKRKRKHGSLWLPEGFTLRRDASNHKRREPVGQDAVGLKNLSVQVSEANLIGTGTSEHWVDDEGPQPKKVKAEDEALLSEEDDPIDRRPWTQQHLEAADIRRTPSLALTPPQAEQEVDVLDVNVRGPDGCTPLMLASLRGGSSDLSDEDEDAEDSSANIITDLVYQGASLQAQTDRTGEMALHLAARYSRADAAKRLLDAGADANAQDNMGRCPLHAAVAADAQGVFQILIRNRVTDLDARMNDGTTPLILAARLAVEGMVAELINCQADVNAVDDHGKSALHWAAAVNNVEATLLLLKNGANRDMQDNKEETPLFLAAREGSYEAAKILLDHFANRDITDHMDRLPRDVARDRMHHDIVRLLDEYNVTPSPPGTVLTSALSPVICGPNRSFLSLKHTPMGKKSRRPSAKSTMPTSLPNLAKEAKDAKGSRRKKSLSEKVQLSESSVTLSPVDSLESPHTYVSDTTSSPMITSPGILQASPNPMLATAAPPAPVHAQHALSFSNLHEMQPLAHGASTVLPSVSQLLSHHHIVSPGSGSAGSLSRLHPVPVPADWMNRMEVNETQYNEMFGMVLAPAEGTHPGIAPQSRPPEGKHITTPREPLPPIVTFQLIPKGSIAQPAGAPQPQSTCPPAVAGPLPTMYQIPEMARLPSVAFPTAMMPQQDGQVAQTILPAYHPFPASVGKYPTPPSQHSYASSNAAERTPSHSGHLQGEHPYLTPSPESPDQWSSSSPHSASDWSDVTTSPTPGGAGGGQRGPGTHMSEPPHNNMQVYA

On to `CC(CO)N1C(=O)[C@@H]2C3C(=O)OCCC=C[C@H]3OC23C=CCN(C(C)(C)C)C(=O)[C@@H]13` (stereo not given in full), for which the composite z-score is 0.589 and 0.169 in assay [1]; -0.848 and -0.0168 in assay [2]; -0.158 and -0.0296 in [3]; -0.884 and 0.546 in [4]; -1.01 and 0.13 in assay [5]; -0.551 and 0.91 in assay [6]. Moreover, the composite z-score was 0.369 and 1.41 in assay [7]; -0.547 and -0.0366 in [9]; -0.134 and 0.0749 in [10]; -0.577 and 0.254 in [11]; -0.326 and 2.17 in [15]; -0.176 and 0.0028 in [17]. The composite z-score is -0.808 and 0.16 in assay [18]; -0.431 and 0.289 in assay [19]; -0.295 and -0.117 in assay [20]. Besides, the z-score in assay [8] was 0.714 (inactive) and 0.355 (inactive); in assay [12] it was 0.581 (inactive) and -1.45 (inactive); in assay [13], 0.605 (inactive) and -0.779 (inactive); in assay [14], 0.819 (inactive) and -0.544 (inactive); in [16], -0.586 (inactive) and -0.513 (inactive).

On to `CO[C@@H]1COC(=O)CC=C[C@H](C)COC(=O)[C@H](C)NC(=O)CC=C[C@H]1C`, for which the composite z-score in assay [1] was -0.563; in [2] it was 1.75; in assay [3], -0.203; in [4], 0.126; in [5] it was 0.269; in [6], -0.557. The composite z-score in assay [7] is -0.139; in assay [9] it was -0.118; in assay [10], 0.0505; in [11], 1.38; in assay [15], -0.654; in assay [17] it was -0.235. Moreover, the composite z-score in assay [18] was 1.68; in [19], 0.438; in assay [20], -0.157. In addition, the z-score in [8] was -0.87 (inactive); in assay [12] it was 1.19 (inactive); in [13], 1.04 (inactive); in assay [14] it was 1.25 (inactive); in assay [16] it was 0.18 (inactive).

Take `CCOC(=O)C[C@H]1[C@H](OC(=O)c2ccccc2-c2ccccc2)[C@@H](NC(=O)Cc2ccc(OC)cc2)c2cc(OCCCO)ccc2N1C(=O)c1ccc2ccccc2n1`: the composite z-score in [1] was -0.21 and 0.27; in [2], 0.266 and 0.395; in [3], -0.0781 and 0.16; in assay [4], 0.27 and 0.319; in assay [5], 0.305 and 0.361; in [6] it was 0.147 and 0.653. In addition, the composite z-score is -0.529 and 0.0101 in assay [7]; 0.442 and 0.575 in assay [9]; -0.0645 and -0.0672 in assay [10]; -0.557 and 0.587 in assay [11]; 0.347 and 0.379 in assay [15]; -0.0953 and 0.0397 in assay [17]. Besides, the composite z-score was 0.248 and 0.329 in assay [18]; 0.0452 and 0.418 in [19]; -0.0107 and 0.182 in assay [20]. Further, the z-score in assay [8] was -0.0725 (inactive) and 0.266 (inactive); in assay [12], -0.321 (inactive) and -0.249 (inactive); in assay [13] it was -0.0002 (inactive) and -0.478 (inactive); in [14], -0.411 (inactive) and 0.456 (inactive); in assay [16] it was 2.43 (inactive) and 1.41 (inactive).

As for `COC(=O)C1=C(C)N(Cc2ccccc2)C2=C(C(=O)c3ccccc3)[C@H](c3ccccc3)[C@@](O)(C(=O)OC)C(=O)N2[C@@H]1c1ccccc1`, the composite z-score is -0.195 and -0.325 in assay [1]; -0.16 and 0.0962 in [2]; -0.0759 and -0.0691 in assay [3]; 0.429 and 0.387 in [4]; 0.98 and 0.272 in assay [5]; 0.296 and -0.085 in [6]. For the same compound, the composite z-score was 0.672 and 0.253 in assay [7]; 0.128 and 0.0478 in assay [9]; -0.236 and 0.625 in assay [10]; 0.518 and 0.722 in assay [11]; 0.886 and 0.23 in assay [15]; 0.0039 and -0.115 in assay [17]. Moreover, the composite z-score in assay [18] is 0.495 and 0.653; in assay [19], 0.858 and 0.808; in [20], 0.127 and -0.123. The z-score in [8] was -0.363 (inactive) and 0.429 (inactive); in assay [12], 0.504 (inactive) and 0.653 (inactive); in assay [13], -0.413 (inactive) and -0.0902 (inactive); in assay [14] it was 34.6 (active) and 0.863 (inactive); in [16], 0.591 (inactive) and 0.311 (inactive).

`CCOC(=O)[C@@H]1CC=C2CC1C(=O)N1CCC[C@@H]1[C@H]2O[Si](C)(C)C(C)(C)C` (stereo not given in full): the composite z-score in [1] is -0.116 and -0.386; in assay [2], -0.323 and -0.427; in [3] it was -0.157 and -0.282; in assay [4], -0.833 and -1.22; in assay [5], -1.16 and -1.46; in assay [6], -0.653 and -0.709. The composite z-score in assay [7] is -1.69 and -0.727; in assay [9] it was -0.0907 and -1.25; in assay [10], -0.0994 and -0.252; in assay [11] it was -0.884 and -1.29; in assay [15], -0.664 and -0.302; in [17] it was -0.0807 and -0.347. In addition, the composite z-score was -0.462 and -0.414 in assay [18]; -0.529 and -2.04 in assay [19]; -0.218 and -0.273 in [20]. Also, the z-score in assay [8] was 0.678 (inactive) and -1.08 (inactive); in [12], -0.541 (inactive) and -2.68 (inactive); in [13], -1.43 (inactive) and -19.5 (active); in assay [14], 0.119 (inactive) and -1.52 (inactive); in assay [16] it was -0.988 (inactive) and -0.253 (inactive).

Regarding `CC(CO)N1C(=O)[C@@H]2C3C(=O)OCCC=C[C@H]3OC23C=CCN(Cc2ccccc2)C(=O)[C@@H]13` (stereo not given in full), the composite z-score in assay [1] was 0.144 and 0.708; in assay [2], 1.03 and -0.0188; in assay [3] it was -0.162 and -0.111; in [4], -0.691 and 0.0659; in assay [5] it was -1.24 and -0.565; in assay [6], -0.852 and 1.22. In addition, the composite z-score in assay [7] was 1.08 and 0.738; in [9] it was -0.41 and -0.455; in assay [10] it was -0.236 and -0.34; in assay [11], -0.477 and -0.385; in assay [15] it was 1.16 and 0.0845; in [17] it was -0.0216 and -0.0449. For the same compound, the composite z-score in assay [18] is -1.05 and -0.529; in [19], -0.36 and -0.377; in assay [20] it was -0.196 and -0.221. In addition, the z-score in [8] is 0.587 (inactive) and 0.0791 (inactive); in assay [12], 0.814 (inactive) and -0.448 (inactive); in [13], -0.326 (inactive) and -1.08 (inactive); in [14], 1.53 (inactive) and -0.42 (inactive); in assay [16], 1.3 (inactive) and 1.67 (inactive).
